# In the supplement of paper PMC8728848:
# Many of the other results were omitted from the sample, so the strongest signals are more common in it than they were.
# B1: PitA (Streptococcus oralis), G3F8D8 (protein)
# chain: MNIRFDFKKVQIIARRLVTLLAILFLCAPISLLNADSTTEPQTTLHKTITPISGQDDKYELSLDITSKLGTETQTDPLDVVLVADLSGSMQNQDVQSFDGRTISRIDALKNTLRGTNGRKGLIDTILSNSNNRLSMVGFGGKIDNKKVDQYWDGNKWRLFRPYWPYERMTKYYDGVSPWDDANTILGWSNNARAAKTAVYNMSIAGGNSIGTESGIGTGTNIGAGLTLANQLMGSARSNAKKVVILLSDGFANMVYDANGYTIYNYNNEDPNIETAPQWFWDRLNNNLNSLSYSLAPTLDGFYSIKFRYSNNVDSITSLQYYMRQHNASIPNEIFSANDEDQLRDSFKDITDKILPLGIHHVSIKDVLSKYVQLLPNGSSEFRVVKEKDGSSEILIENQVTFDTKTTSEGLVEVTAKFSPNYSLEDGARYVLKFTVTSSQEALDAIAGDKKLEAGDAEGSDVNKLYSNKGASVTYSYGIGNSQTKTKEYSDNPTFKPSDPLTVPVEVEWQGVTGARTVITADQPSNVELKLVQKNKNGGSDNQDYRKTNVNVSKNVSNETRNFEKVAKGYQYDLIAPDVPAFTKEIKNVGTESKPSFKVIYKQLPSLTIKKVLEAENNLNKEFRIKVKLTSPDSKPLNGTFGEITVVNGEAEIRVEKRKRWEGILSYLPRGTHYKVEEEAASTNGYHVTYENQEGDLNKDETSIVTNHKLPSLSVTKKVTGVFANLLKSFKITINIRDAQNSPLNGTYTATVNNKRTPLQFTNGRASIDLNKDQTIKIYGLPLDSHYTVEEESNSSRGYQVSYENQEGKLDGDKSATVTNNKNSVPETGVDFLSSTLMLGIILPLGGIFFTILLGYLVVHRRK
# B2: SRS6 (Toxoplasma gondii), Q9NH12 (protein)
# chain: MARTGSMQQRRGGFQTTARMLMAVCVSGVLLLSSGPSSANKLTEGQQNQNSGPGAATQEGPTIEGAVAKCVLKTTAAENGSSRAKNTTGLTLSKENLVVSLQCSGEKNAIVPKDQKKVCSAAPNAKVADCKGADTDKQVTLKSLLGTSGDIQWEKTIVSTDNKGEVMTLKIKESELPLFDKAFFVGCEEDKAQTRTSQATECKVNVSVKARPSTVGENNVVTCAYGKDSNPRPLEVEMSADNDTLTIDCGTDGSLKPTKYTEEFCVTDNSQLESCTTKKFSEILPTFLPSWWVSDSQNGSAKLTIPESGFPEEQQQFRLGCVPKKTTQSPQANPSVKTEKEEGAQNTDASTSNCSVIVTVKASNFSSLASSIAPTAAVAGGAAALTGFLVGSF
# Columns and labels:
# Test in all cases: glycan array binding signal (z-score within array); higher = stronger binding
# Conditions in all cases: glycan notation: IUPAC condensed, linker removed
# Kdn(a2-3)Gal(b1-4)Glc = molecular target: Kdn(a2-3)Gal(b1-4)Glc
# In short: (§1)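 From the Consortium for Functional Glycomics database, 3228 arrays were curated, keeping only those whose protein sequence was available. Binding is given as a within-array Z-score averaged across arrays sharing a protein sequence and across linkers. Negative Z-scores can be read as non-binding.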
# [1] = molecular target: Kdn(a2-3)Gal(b1-4)[Fuc(a1-3)]GlcNAc
# In short: as §1
# Man(a1-3)[Man(a1-6)]Man = molecular target: Man(a1-3)[Man(a1-6)]Man
# In short: as §1
# [2] = molecular target: Neu5Ac(a2-3)Gal(b1-3)GlcNAc(b1-3)GalNAc
# In short: as §1
# [3] = molecular target: Neu5Ac(a2-3)Gal(b1-4)[Fuc(a1-3)]GlcNAc(b1-3)Gal(b1-4)[Fuc(a1-3)]GlcNAc(b1-3)Gal(b1-4)[Fuc(a1-3)]GlcNAc
# In short: as §1
# [4] = molecular target: Neu5Ac(a2-3)Gal(b1-4)[Fuc(a1-3)]GlcNAc(b1-3)GalNAc
# In short: as §1
# [5] = molecular target: Neu5Ac(a2-3)Gal6S(b1-4)[Fuc(a1-3)]GlcNAc
# In short: as §1
# Neu5Ac(a2-6)Gal(b1-4)Glc = molecular target: Neu5Ac(a2-6)Gal(b1-4)Glc
# In short: as §1
# [6] = molecular target: Neu5Ac(a2-6)Gal(b1-4)GlcNAc(b1-2)Man(a1-6)[Gal(b1-4)GlcNAc(b1-2)Man(a1-3)]Man(b1-4)GlcNAc(b1-4)GlcNAc
# In short: as §1
# [7] = molecular target: Neu5Ac(a2-6)Gal(b1-4)GlcNAc(b1-2)Man(a1-6)[Man(a1-3)]Man(b1-4)GlcNAc(b1-4)GlcNAc
# In short: as §1
# [8] = molecular target: Neu5Ac(a2-8)Neu5Ac(a2-3)[Gal(b1-3)GalNAc(b1-4)]Gal(b1-4)Glc
# In short: as §1
# [9] = molecular target: Neu5Ac(a2-8)Neu5Ac(a2-8)Neu5Ac(a2-8)Neu5Ac(a2-3)[GalNAc(b1-4)]Gal(b1-4)Glc
# In short: as §1
# [10] = molecular target: Neu5Ac9Ac(a2-3)Gal(b1-3)GlcNAc
# In short: as §1
# [11] = molecular target: Fuc(a1-2)Gal(b1-3)GalNAc(b1-3)Gal
# In short: as §1
# [12] = molecular target: Fuc(a1-2)Gal(b1-4)GlcNAc(b1-2)Man(a1-3)[Fuc(a1-2)Gal(b1-4)GlcNAc(b1-2)Man(a1-6)]Man(b1-4)GlcNAc(b1-4)GlcNAc
# In short: as §1
# [13] = molecular target: Fuc(a1-2)Gal(b1-4)[Fuc(a1-3)]GlcNAc
# In short: as §1
# [14] = molecular target: Fuc(a1-2)[Gal(a1-3)]Gal(b1-4)Glc
# In short: as §1
# [15] = molecular target: Fuc(a1-2)[GalNAc(a1-3)]Gal(b1-4)GlcNAc(b1-3)Gal(b1-4)GlcNAc(b1-3)Gal(b1-4)GlcNAc
# In short: as §1
# Gal(a1-3)Gal = molecular target: Gal(a1-3)Gal
# In short: as §1
# [16] = molecular target: Gal(a1-3)Gal(b1-4)GlcNAc(b1-3)GalNAc
# In short: as §1
# [17] = molecular target: Gal(a1-3)Gal(b1-4)[Fuc(a1-3)]GlcNAc(b1-2)Man(a1-3)[Gal(a1-3)Gal(b1-4)[Fuc(a1-3)]GlcNAc(b1-2)Man(a1-6)]Man(b1-4)GlcNAc(b1-4)GlcNAc
# In short: as §1
# Gal(a1-3)GalNAc = molecular target: Gal(a1-3)GalNAc
# In short: as §1
# Gal(b1-3)Gal(b1-4)GlcNAc = molecular target: Gal(b1-3)Gal(b1-4)GlcNAc
# In short: as §1
# [18] = molecular target: Gal(b1-3)GlcNAc(b1-2)Man(a1-3)[Gal(b1-3)GlcNAc(b1-2)Man(a1-6)]Man(b1-4)GlcNAc(b1-4)[Fuc(a1-6)]GlcNAc
# In short: as §1
# [19] = molecular target: Gal(b1-4)GlcNAc(b1-2)Man(a1-3)[Gal(b1-4)GlcNAc(b1-2)Man(a1-6)]Man(b1-4)GlcNAc(b1-4)GlcNAc
# In short: as §1
# [20] = molecular target: Gal(b1-4)GlcNAc(b1-2)Man(a1-3)[Gal(b1-4)GlcNAc(b1-2)Man(a1-6)]Man(b1-4)GlcNAc(b1-4)[Fuc(a1-6)]GlcNAc
# In short: as §1
# [21] = molecular target: Gal(b1-4)GlcNAc(b1-3)Gal(b1-4)GlcNAc(b1-3)Gal(b1-4)GlcNAc
# In short: as §1
# [22] = molecular target: Gal(b1-4)GlcNAc(b1-3)Gal(b1-4)[Fuc(a1-3)]GlcNAc(b1-3)Gal(b1-4)[Fuc(a1-3)]GlcNAc
# In short: as §1
# [23] = molecular target: Gal(b1-4)GlcNAc(b1-3)[GlcNAc(b1-6)]Gal(b1-4)GlcNAc
# In short: as §1
# Gal6S(b1-4)Glc6S = molecular target: Gal6S(b1-4)Glc6S
# In short: as §1
# GalNAc(a1-3)Gal = molecular target: GalNAc(a1-3)Gal
# In short: as §1
# [24] = molecular target: GlcNAc(a1-4)Gal(b1-4)GalNAc
# In short: as §1
# [25] = molecular target: GlcNAc(a1-4)Gal(b1-4)GlcNAc(b1-3)Gal(b1-4)[Fuc(a1-3)]GlcNAc(b1-3)Gal(b1-4)[Fuc(a1-3)]GlcNAc
# In short: as §1
# [26] = molecular target: GlcNAc(b1-2)Man(a1-3)[GlcNAc(b1-2)Man(a1-6)]Man(b1-4)GlcNAc(b1-4)[Fuc(a1-6)]GlcNAc
# In short: as §1
# [27] = molecular target: Man(a1-3)[Man(a1-6)]Man(a1-6)[Man(a1-2)Man(a1-3)]Man(b1-4)GlcNAc(b1-4)GlcNAc
# In short: as §1
# [28] = molecular target: Neu5Ac(a2-3)Gal(b1-4)GlcNAc(b1-3)Gal(b1-4)GlcNAc
# In short: as §1
# [29] = molecular target: Neu5Ac(a2-3)Gal(b1-4)[Fuc(a1-3)]GlcNAc
# In short: as §1
# [30] = molecular target: Neu5Ac(a2-3)GalNAc(b1-4)GlcNAc
# In short: as §1
# Neu5Ac(a2-6)Gal = molecular target: Neu5Ac(a2-6)Gal
# In short: as §1
# [31] = molecular target: Neu5Gc(a2-3)Gal(b1-4)[Fuc(a1-3)]GlcNAc
# In short: as §1
# [32] = molecular target: Neu5Gc(b2-6)Gal(b1-4)GlcNAc
# In short: as §1
binder,measurement,setting,value
B1,glycan array binding signal (z-score),Kdn(a2-3)Gal(b1-4)Glc,-0.512
same,glycan array binding signal (z-score),[1],1.05
same,glycan array binding signal (z-score),Man(a1-3)[Man(a1-6)]Man,-0.627
same,glycan array binding signal (z-score),[2],-0.148
same,glycan array binding signal (z-score),[3],0.263
same,glycan array binding signal (z-score),[4],3.68
same,glycan array binding signal (z-score),[5],-0.322
same,glycan array binding signal (z-score),Neu5Ac(a2-6)Gal(b1-4)Glc,-0.522
same,glycan array binding signal (z-score),[6],-0.302
same,glycan array binding signal (z-score),[7],0.537
same,glycan array binding signal (z-score),[8],-0.463
same,glycan array binding signal (z-score),[9],0.179
same,glycan array binding signal (z-score),[10],-0.641
B2,glycan array binding signal (z-score),[11],1.86
same,glycan array binding signal (z-score),[12],1.71
same,glycan array binding signal (z-score),[13],0.016
same,glycan array binding signal (z-score),[14],-0.753
same,glycan array binding signal (z-score),[15],-0.105
same,glycan array binding signal (z-score),Gal(a1-3)Gal,0.351
same,glycan array binding signal (z-score),[16],0.006
same,glycan array binding signal (z-score),[17],0.436
same,glycan array binding signal (z-score),Gal(a1-3)GalNAc,-0.288
same,glycan array binding signal (z-score),Gal(b1-3)Gal(b1-4)GlcNAc,-0.549
same,glycan array binding signal (z-score),[18],1.28
same,glycan array binding signal (z-score),[19],-0.558
same,glycan array binding signal (z-score),[20],3.04
same,glycan array binding signal (z-score),[21],2.32
same,glycan array binding signal (z-score),[22],-0.096
same,glycan array binding signal (z-score),[23],0.169
same,glycan array binding signal (z-score),Gal6S(b1-4)Glc6S,4.38
same,glycan array binding signal (z-score),GalNAc(a1-3)Gal,0.054
same,glycan array binding signal (z-score),[24],0.375
same,glycan array binding signal (z-score),[25],0.807
same,glycan array binding signal (z-score),[26],13.7
same,glycan array binding signal (z-score),[27],1.44
same,glycan array binding signal (z-score),[28],2.13
same,glycan array binding signal (z-score),[29],-0.808
same,glycan array binding signal (z-score),[30],-0.177
same,glycan array binding signal (z-score),Neu5Ac(a2-6)Gal,0.288
same,glycan array binding signal (z-score),[31],0.103
same,glycan array binding signal (z-score),[32],0.403
